Molecules are shown by their SMILES. Inconclusive results are not listed. Unmarked numbers belong to inactive results. Calls of active or inactive are those of the source. The call rests on the fitted dose curve. Numbered stars: 1 amine (or outer) side, 2 acyl side, 3 side chain; on linkers, the order of the positions; unused ones are H or OH. Bridge positions count the residues as written; N and C are the ends. Square brackets hold non-standard residues; d marks the D form. Peptide text beside a SMILES is read from it. I, II: the chains in the order shown. Actinocin(9to1) = Cc1c2oc3c(C)ccc(C(=O)[*:1])c3nc-2c(C(=O)[*:2])c(N)c1=O; NMeV = CN[C@H](C(=O)O)C(C)C; Sar = CNCC(=O)O
On the % scale 0 is the no-effect control and ±100 the full control effect; potency means the concentration at half of the fitted maximal effect.

The nature of this assay: Confirmatory qHTS to identify inhibitors of SARS-CoV-2 cell entry (AID 1645844). Further: nearly all actives have a fitted effect of over 45% in size. The settings on record: SARS-CoV-2 pseudotyped particle cell entry, luciferase; series mostly up to 57.2 µM; activity, negative = inhibition: at the top concentration. From the text:
Assay Provider: Wei Zheng, Ph.D.
National Center for Advancing Translational Sciences, National Institute of Health, Rockville, MD.
SARS-CoV-2 spike protein, within the viral envelope, mediates viral attachment and infection of host cells. The SARS-CoV-2 spike protein specifically binds to the host receptor ACE2 (Angiotensin-converting enzyme 2). This interaction promotes endocytosis of the viral particle, additional events lead to viral-host cell membrane fusion and release of the viral contents, allowing viral replication.
While SARS-CoV-2 requires BSL-3 facilities for live virus work, pseudotyped partices (PP) that incorporate SARS-CoV-2 spike proteins without replication elements could facilitate studies on viral entry mechanisms in a BSL-2 setting. This PP cell entry assay could also enable screening of small molecule compound libraries in BSL-2 setting to identify inhibitors of SARS-CoV-2 cell entry.
SEQUENCE No. (e.g., 1, 2, 3, etc.); […] (e.g., Cells, Incubation, Reagent, etc.); VALUE and DESCRIPTION.
1. Cells. Seed 1500 HEK293-ACE2 cells (Expi293F with stable expression of human ACE2) in 2 uL/well media (DMEM, 10% FBS, 1x L-glutamine, 1x Pen/Strep, 1 ug/ml puromycin) in white 1536-well assay plates (Greiner #782073).
2. Incubation. Incubate at 37C with 5% CO2 overnight (~16 h).
3. Compounds. Dispense 23 nL/well compounds in DMSO via pin transfer.
4. Incubation. Incubate for 1 hr at 37C 5% CO2.
5. Reagent. Dispense 2 uL/well of SARS-CoV-2-S pseudotyped particles (PP). [a] PPs are produced with murine leukemia virus pseudotyping). [b] SARS-CoV-2-S is Wuhan-Hu-1 sequence (BEI #NR-52420) with C-terminal 19 amino acid truncation.
6. Centrifugation. […]
7. Incubation. Incubate at for 48 hr at 37C 5% CO2
8. Centrifugation. Remove supernatant with gentle centrifugation using a Blue Washer (BlueCat Bio).
9. Reagent. Dispense 4 uL/well of Bright-Glo Luciferase detection reagent (Promega #E2620).
10. Incubation. Incubate for 5 min at room temperature.
11. Detection. Read luminescence signal (Viewlux plate reader, PerkinElmer). Data was normalized with wells containing SARS-CoV-2-S PP as 100%, and wells containing bald PP (no fusion protein) as 0%.
For orientation: qHTS replaces the single test concentration by a dilution series.
Turning to `CC[C@]1(O)C[C@@H]2CN(CCc3c([nH]c4ccccc34)[C@@](C(=O)OC)(c3cc4c(cc3OC)N(C)[C@H]3[C@@](O)(C(=O)OC)[C@H](OC(C)=O)[C@]5(CC)C=CCN6CC[C@]43[C@@H]65)C2)C1`, the Potency was 0.0764 µM (active).

For the molecule `COc1cc(Nc2c(C#N)cnc3cc(OCCCN4CCN(C)CC4)c(OC)cc23)c(Cl)cc1Cl`, the Potency is 19.2 µM (active).

With `COc1c(C)c2c(c(O)c1C/C=C(\C)CCC(=O)OCCN1CCOCC1)C(=O)OC2`, the Potency is 0.0764 µM (active).

Regarding `CN(C)CCCN1c2ccccc2Sc2ccc(Cl)cc21`, the Potency was 12.1 µM (active).

`CC(=O)Oc1ccccc1C(=O)Nc1ncc([N+](=O)[O-])s1`: the Potency was 3.83 µM (active).

`CC(CN1c2ccccc2Sc2ccccc21)N(C)C` (stereo not given): the Potency was 13.6 µM (active).

On to `CC(CN(C)C)CN1c2ccccc2CCc2ccccc21` (stereo not given), for which the Potency was 7.64 µM (active).

With `Cc1ccc(NC(=O)c2ccc(CN3CCN(C)CC3)cc2)cc1Nc1nccc(-c2cccnc2)n1`, the Potency is 21.5 µM (active).

Take `Clc1ccc(COC(Cn2ccnc2)c2ccc(Cl)cc2Cl)cc1` (stereo not given): the Potency was 9.61 µM (active).

On to `CC[C@]1(O)C[C@H]2CN(CCc3c([nH]c4ccccc34)[C@@](C(=O)OC)(c3cc4c(cc3OC)N(C=O)[C@H]3[C@@](O)(C(=O)OC)[C@H](OC(C)=O)[C@]5(CC)C=CCN6CC[C@]43[C@@H]65)C2)C1`, for which the Potency was 0.0383 µM (active).

Turning to `CN1CCC(=C2c3ccccc3C=Cc3ccccc32)CC1`, the Potency was 8.57 µM (active).

In the case of `CC(=O)[C@]1(O)Cc2c(O)c3c(c(O)c2[C@@H](O[C@H]2C[C@H](N)[C@H](O)[C@H](C)O2)C1)C(=O)c1ccccc1C3=O`, the Potency is 0.0764 µM (active).

As to `Nc1ncn([C@@H]2O[C@H](CO)[C@@H](O)[C@H]2O)c(=O)n1`, the Potency is 17.1 µM (active).

Consider `C=C(CC)C(=O)c1ccc(OCC(=O)O)c(Cl)c1Cl`, for which the Potency is 8.57 µM (active).

Turning to `CO[C@@H](C(=O)N1Cc2[nH]nc(NC(=O)c3ccc(N4CCN(C)CC4)cc3)c2C1)c1ccccc1`, the Potency was 0.482 µM (active).

With `COC(=O)C1=C(C)NC(C)=C(C(=O)OCC(C)C)C1c1ccccc1[N+](=O)[O-]` (stereo not given), the Potency was 6.07 µM (active).

Regarding `CC/C(=C(\c1ccccc1)c1ccc(OCCN(C)C)cc1)c1ccccc1`, the Potency is 27.8 µM (active).

Consider `CCCc1cc(=O)[nH]c(=S)[nH]1`, for which the “activity, negative = inhibition” value was -10.8%.

In the case of `O=C1C(=O)c2ccccc2C(O)=C1C1CCC(c2ccc(Cl)cc2)CC1` (stereo not given), the Potency is 12.1 µM (active).

Consider `O=C(O)c1ccc(-n2nc(-c3ccccc3O)nc2-c2ccccc2O)cc1`, for which the Potency was 30.4 µM (active).

With `CCc1c2c(nc3ccc(OC(=O)N4CCC(N5CCCCC5)CC4)cc13)-c1cc3c(c(=O)n1C2)COC(=O)[C@]3(O)CC`, the Potency is 0.136 µM (active).

Turning to `Cc1cn([C@H]2C[C@H](N=[N+]=[N-])[C@@H](CO)O2)c(=O)[nH]c1=O`, the Potency is 0.541 µM (active).

In the case of `CCC1=C[C@@H]2CN(C1)Cc1c([nH]c3ccccc13)[C@@](C(=O)OC)(c1cc3c(cc1OC)N(C)[C@H]1[C@@](O)(C(=O)OC)[C@H](OC(C)=O)[C@]4(CC)C=CCN5CC[C@]31[C@@H]54)C2`, the Potency is 1.48 µM (active).

Turning to `CC(C)(C)C(=O)OCOP(=O)(COCCn1cnc2c(N)ncnc21)OCOC(=O)C(C)(C)C`, the Potency was 0.0086 µM (active).

For `O=C1CCc2ccc(OCCCCN3CCN(c4cccc(Cl)c4Cl)CC3)cc2N1`, the Potency was 19.2 µM (active).

Regarding `COC(=O)Nc1nc2ccc(C(=O)c3cccs3)cc2[nH]1`, the Potency was 0.215 µM (active).

Consider `CNCCC(Oc1ccc(C(F)(F)F)cc1)c1ccccc1` (stereo not given), for which the Potency is 6.81 µM (active).

For the molecule `Nc1ccn([C@@H]2O[C@H](CO)[C@@H](O)C2(F)F)c(=O)n1`, the Potency is 0.341 µM (active).

For `COC(c1ccccc1)(c1ccccc1)[C@H](Oc1nc(C)cc(C)n1)C(=O)O`, the “activity, negative = inhibition” value is -11.6%.

`COc1c(C)c2c(c(O)c1C/C=C(\C)CCC(=O)O)C(=O)OC2`: the Potency was 0.607 µM (active).

For the molecule `CN(C)C(=O)C(CCN1CCC(O)(c2ccc(Cl)cc2)CC1)(c1ccccc1)c1ccccc1`, the Potency is 21.5 µM (active).

For the molecule `CCCCNc1ccc(C(=O)OCCOCCOCCOCCOCCOCCOCCOCCOCCOC)cc1`, the Potency is 15.2 µM (active).

Turning to `COc1cccc2c1C(=O)c1c(O)c3c(c(O)c1C2=O)C[C@@](O)(C(=O)CO)C[C@@H]3O[C@H]1C[C@H](N)[C@H](O)[C@H](C)O1`, the Potency is 0.192 µM (active).

For `Cc1c2oc3c(C)ccc(C(=O)N[C@@H]4C(=O)N[C@H](C(C)C)C(=O)N5CCC[C@H]5C(=O)N(C)CC(=O)N(C)[C@@H](C(C)C)C(=O)O[C@@H]4C)c3nc-2c(C(=O)N[C@@H]2C(=O)N[C@H](C(C)C)C(=O)N3CCC[C@H]3C(=O)N(C)CC(=O)N(C)[C@@H](C(C)C)C(=O)O[C@@H]2C)c(N)c1=O` (I: T[dV]P[Sar][NMeV] / II: T[dV]P[Sar][NMeV]; ester I:1-I:C, II:1-II:C; linker I:N-II:N via Actinocin(9to1)), the Potency was 0.0764 µM (active).

With `N[C@@H](Cc1ccc(N(CCCl)CCCl)cc1)C(=O)O`, the Potency is 0.681 µM (active).
